# Results: the supplement of paper PMC13380429
# Test system: Vero E6 infected with SARS-CoV-2
# Experiment: morphology score (similarity to uninfected cells); higher = more like uninfected cells
# Conditions: 24 h
row,SMILES,morphology score
1,COc1ccc2[nH]c([S+]([O-])Cc3ncc(C)c(OC)c3C)nc2c1 (configuration not stated) [omeprazole-magnesium] (10 µM),-0.138
2,CCOC(=O)N1CSC[C@H]1C(=O)O [telmesteine] (10 µM),0.00511
3,O=S(=O)(N[C@H]1CC[C@@](c2cc(F)ccc2F)(S(=O)(=O)c2ccc(Cl)cc2)CC1)C(F)(F)F (10 µM),0.0636
4,N=C(N)c1ccc(OCCCCCOc2ccc(C(=N)N)cc2)cc1 [pentamidine] (10 µM),0.104
5,CCn1nc(C(=O)O)c(=O)c2cc3c(cc21)OCO3 [cinoxacin] (10 µM),-0.0392
6,CN/C(=N\S(=O)(=O)c1ccc(Cl)cc1)N1C[C@H](c2ccccc2)C(c2ccc(Cl)cc2)=N1 (racemic) (10 µM),-0.133
7,Cc1nc[nH]c1CCN [4-methylhistamine] (10 µM),0.105
8,COC(=O)Nc1ccc(-c2nc(N3CCOCC3)c3cnn(C4CCN(Cc5cccnc5)CC4)c3n2)cc1 (10 µM),-0.198
9,Cc1ccsc1C(=CCCN1CCC[C@@H](C(=O)O)C1)c1sccc1C [tiagabine] (10 µM),0.0772
10,CCN(CC)CCOc1ccc(Nc2ncc3cc(-c4c(Cl)cccc4Cl)c(=O)n(C)c3n2)cc1 (10 µM),-0.126
11,C[C@]12CC[C@H](O)CC1=CC[C@@H]1[C@@H]2CC[C@]2(C)C(c3cccnc3)=CC[C@@H]12 [Abiraterone (CB-7598)] (10 µM),-0.0295
12,O=C(Nc1cc(C(F)(F)F)cc(C(F)(F)F)c1)Nc1c(Br)cc(Br)cc1-c1nnn[nH]1 (10 µM),0.192
